Growth inhibition data for ten compounds are collected here from PubChem BioAssay (NCI).

A short description of assay [1]: NCI Yeast Anticancer Drug Screen. Data for the rad50 strain (AID 155).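 Further: 0% = growth of vehicle-only cultures of the same strain.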 The conditions noted are these: S. cerevisiae rad50 strain growth inhibition, active compounds read high. Put shortly:
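Growth of the mutant yeast was measured after compound exposure and referenced to vehicle-treated cultures.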

Assay [2] is described as follows: NCI Yeast Anticancer Drug Screen. Data for the mec2-1 strain (AID 157). The conditions noted are these: S. cerevisiae mec2-1 strain, active compounds read high. The method in brief: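 Vehicle-treated cultures served as reference for growth inhibition of compound-exposed mec2-1 yeast.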
A short description of assay [3]: NCI Yeast Anticancer Drug Screen. Data for the sgs1 mgt1 strain (AID 161).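 Further: 0% = growth of cultures given vehicle only.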 The conditions noted are these: S. cerevisiae sgs1 mgt1 strain, active compounds read high. The method in brief: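 Test agents were incubated with a DNA-repair-mutant yeast strain. Growth was then read and compared against vehicle-treated controls.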
A short description of assay [4]: NCI Yeast Anticancer Drug Screen. Data for the cln2 rad14 strain (AID 165).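 Further: 0% = growth equal to vehicle treated cultures.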 The conditions noted are these: S. cerevisiae cln2 rad14 strain, active compounds read high. Put shortly: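 Each compound was tested on cln2 rad14 yeast. Inhibition of growth was calculated against vehicle-exposed controls.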
A short description of assay [5]: NCI Yeast Anticancer Drug Screen. Data for the bub3 strain (AID 167). The conditions noted are these: S. cerevisiae bub3 mutant strain, active compounds read high. Put shortly:
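Whole-cell yeast assay. The mutant strain was incubated with compounds, and growth inhibition was determined by comparison with vehicle-treated cells.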

Assay [6] can be described thus: NCI Yeast Anticancer Drug Screen. Data for the mlh1 rad18 strain (AID 175). The conditions noted are these: S. cerevisiae mlh1 rad18 strain growth inhibition, active compounds read high. Put shortly: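 Vehicle-treated cultures served as the reference for growth inhibition in a yeast strain carrying DNA damage repair alterations exposed to each compound.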
Setting [7] is: at 5.0 µM (retest, dose inferred, filed as 0.5).
Where [8] appears, read: at 50.0 µM (retest, dose inferred, filed as 5.0).

About 79,000 compounds went through this panel and 15% of them were active in at least one assay; those are over-represented in the sample as a whole. Values without a mark were called inactive. Calls of active or inactive are those of the source. No stated cut-off is given here; in the data, active means growth inhibition above about 70%; inactive means the rest.

Turning to `O=C1C(CCl)=CS(=O)(=O)c2ccccc21`, the growth inhibition is 10% in assay [1] (setting [7]); 99% (active) in assay [1] (setting [8]); 99.1% (active) in assay [1] (at 50.0 µM); 17% in assay [2] (setting [7]); 99% (active) in assay [2] (setting [8]); 99.3% (active) in assay [2] (at 50.0 µM). Further, the growth inhibition was 16% in assay [3] (setting [7]); 99% (active) in assay [3] (setting [8]); 99.2% (active) in assay [3] (at 50.0 µM); 5% in assay [4] (setting [7]); 99% (active) in assay [4] (setting [8]); 99.3% (active) in assay [4] (at 50.0 µM). Besides, the growth inhibition in assay [5] (setting [7]) was 4%; in assay [5] (setting [8]) it was 99% (active); in assay [5] (at 50.0 µM), 99.3% (active); in assay [6] (setting [7]), 36%; in assay [6] (setting [8]), 99% (active); in assay [6] (at 50.0 µM), 99.2% (active).

Regarding `OC(c1ccccc1)c1cccc2ccccc12` (stereo not given), the growth inhibition is -1% in assay [1] (setting [7]); 47% in assay [1] (setting [8]); 91.3% (active) in assay [1] (at 50.0 µM); -5% in assay [2] (setting [7]); 14% in assay [2] (setting [8]); 67.3% in assay [2] (at 50.0 µM). Moreover, the growth inhibition in assay [3] (setting [7]) was 20%; in assay [3] (setting [8]), 25%; in assay [3] (at 50.0 µM), -1.85%; in assay [4] (setting [7]) it was -8%; in assay [4] (setting [8]), 18%; in assay [4] (at 50.0 µM), 44.8%. The growth inhibition was -1% in assay [5] (setting [7]); 30% in assay [5] (setting [8]); 67% in assay [5] (at 50.0 µM); -1% in assay [6] (setting [7]); 25% in assay [6] (setting [8]); 43.1% in assay [6] (at 50.0 µM).

Turning to `O=[N+]([O-])C1=Cc2ccccc2S(=O)(=O)CC1`, the growth inhibition in assay [1] (setting [7]) is 6%; in assay [1] (setting [8]), 93% (active); in assay [1] (at 50.0 µM), 92.9% (active); in assay [2] (setting [7]), 14%; in assay [2] (setting [8]), 93% (active); in assay [2] (at 50.0 µM) it was 92.2% (active). In addition, the growth inhibition is 14% in assay [3] (setting [7]); 95% (active) in assay [3] (setting [8]); 92.7% (active) in assay [3] (at 50.0 µM); -8% in assay [4] (setting [7]); 83% (active) in assay [4] (setting [8]); 63.5% in assay [4] (at 50.0 µM). Further, the growth inhibition in assay [5] (setting [7]) was -24%; in assay [5] (setting [8]) it was 85% (active); in assay [5] (at 50.0 µM), 90.5% (active); in assay [6] (setting [7]) it was 21%; in assay [6] (setting [8]), 97% (active); in assay [6] (at 50.0 µM) it was 97.9% (active).

Turning to `NC(=O)c1ccc[n+](CC(=O)Nc2ccc(Cl)cc2)c1`, the growth inhibition in assay [1] (setting [7]) is 2%; in assay [1] (setting [8]) it was -3%; in assay [1] (at 50.0 µM), 5.6%; in assay [2] (setting [7]) it was -9%; in assay [2] (setting [8]), -4%; in assay [2] (at 50.0 µM) it was -1.35%. Further, the growth inhibition in assay [3] (setting [7]) was -5%; in assay [3] (setting [8]) it was -28%; in assay [3] (at 50.0 µM), -7.2%; in assay [4] (setting [7]) it was -1%; in assay [4] (setting [8]) it was -6%; in assay [4] (at 50.0 µM), -57.3%. Further, the growth inhibition was 0% in assay [5] (setting [7]); -11% in assay [5] (setting [8]); 31% in assay [5] (at 50.0 µM); 11% in assay [6] (setting [7]); 4% in assay [6] (setting [8]); -13.9% in assay [6] (at 50.0 µM).

As to `F[Si](c1ccccc1)(c1ccccc1)c1ccccc1`, the growth inhibition was -3% in assay [1] (setting [7]); 75% (active) in assay [1] (setting [8]); 62% in assay [1] (at 50.0 µM); 3% in assay [2] (setting [7]); 87% (active) in assay [2] (setting [8]); 25.3% in assay [2] (at 50.0 µM). Further, the growth inhibition in assay [3] (setting [7]) is 8%; in assay [3] (setting [8]) it was 79% (active); in assay [3] (at 50.0 µM), 32.1%; in assay [4] (setting [7]), 0%; in assay [4] (setting [8]) it was 82% (active); in assay [4] (at 50.0 µM) it was 41.6%. Also, the growth inhibition in assay [5] (setting [7]) is -5%; in assay [5] (setting [8]), 98% (active); in assay [5] (at 50.0 µM), 45.6%; in assay [6] (setting [7]) it was 10%; in assay [6] (setting [8]) it was 94% (active); in assay [6] (at 50.0 µM) it was 79.5% (active).

Turning to `Cc1ccc(NC(=O)CCC(=O)CC(=O)C(C)(C)C)cc1C`, the growth inhibition in assay [1] (setting [7]) is 16%; in assay [1] (setting [8]) it was 7%; in assay [1] (at 50.0 µM), 1.1%; in assay [2] (setting [7]) it was 2%; in assay [2] (setting [8]) it was -2%; in assay [2] (at 50.0 µM), -14.3%. Further, the growth inhibition in assay [3] (setting [7]) is 13%; in assay [3] (setting [8]) it was 3%; in assay [3] (at 50.0 µM), -13.8%; in assay [4] (setting [7]), -5%; in assay [4] (setting [8]), 4%; in assay [4] (at 50.0 µM) it was 34.8%. Besides, the growth inhibition was -6% in assay [5] (setting [7]); 3% in assay [5] (setting [8]); -7.9% in assay [5] (at 50.0 µM); -2% in assay [6] (setting [7]); -4% in assay [6] (setting [8]); -15.7% in assay [6] (at 50.0 µM).

For `CC(C)Sc1nc(NC(=O)N(CCCl)N=O)cc(=O)[nH]1`, the growth inhibition in assay [1] (setting [7]) was -12%; in assay [1] (setting [8]), 26%; in assay [1] (at 50.0 µM), 13.8%; in assay [2] (setting [7]), -4%; in assay [2] (setting [8]) it was 9%; in assay [2] (at 50.0 µM), -2%. The growth inhibition in assay [3] (setting [7]) is -12%; in assay [3] (setting [8]) it was 23%; in assay [3] (at 50.0 µM), 20.4%; in assay [4] (setting [7]), 8%; in assay [4] (setting [8]) it was 12%; in assay [4] (at 50.0 µM), 5.7%. Moreover, the growth inhibition in assay [5] (setting [7]) is -1%; in assay [5] (setting [8]) it was 7%; in assay [5] (at 50.0 µM) it was 13.2%; in assay [6] (setting [7]) it was 2%; in assay [6] (setting [8]), 74% (active); in assay [6] (at 50.0 µM), 23.8%.

As for `O=C1NC(CSSCC2NC(=O)N(c3ccccc3)C2=O)C(=O)N1c1ccccc1` (stereo not given), the growth inhibition in assay [1] (setting [7]) was 8%; in assay [1] (setting [8]), 94% (active); in assay [1] (at 50.0 µM) it was 87.9% (active); in assay [2] (setting [7]), 11%; in assay [2] (setting [8]) it was 97% (active); in assay [2] (at 50.0 µM), 58.9%. For the same compound, the growth inhibition in assay [3] (setting [7]) is 16%; in assay [3] (setting [8]), 99% (active); in assay [3] (at 50.0 µM), 93.6% (active); in assay [4] (setting [7]), 1%; in assay [4] (setting [8]), 90% (active); in assay [4] (at 50.0 µM) it was 58.1%. For the same compound, the growth inhibition in assay [5] (setting [7]) was 4%; in assay [5] (setting [8]), 98% (active); in assay [5] (at 50.0 µM) it was 55.5%; in assay [6] (setting [7]), 8%; in assay [6] (setting [8]), 96% (active); in assay [6] (at 50.0 µM), 95.2% (active).

As for `O=Cc1nc2c3cccnc3ccc2n1Cc1ccccc1`, the growth inhibition in assay [1] (setting [7]) is -4%; in assay [1] (setting [8]), 24%; in assay [1] (at 50.0 µM), 0.05%; in assay [2] (setting [7]), -17%; in assay [2] (setting [8]), 8%; in assay [2] (at 50.0 µM), -18.8%. The growth inhibition in assay [3] (setting [7]) is -17%; in assay [3] (setting [8]), 15%; in assay [3] (at 50.0 µM) it was 35.4%; in assay [4] (setting [7]) it was -2%; in assay [4] (setting [8]), 5%; in assay [4] (at 50.0 µM), 26.7%. Further, the growth inhibition in assay [5] (setting [7]) is 0%; in assay [5] (setting [8]) it was 11%; in assay [5] (at 50.0 µM), 57.4%; in assay [6] (setting [7]), 8%; in assay [6] (setting [8]), 34%; in assay [6] (at 50.0 µM), 40.9%.

With `O=C(CCCN1CCN2Cc3[nH]c4ccccc4c3CC2C1)c1ccc(F)cc1` (stereo not given), the growth inhibition in assay [1] (setting [7]) was 5%; in assay [1] (setting [8]) it was 58%; in assay [1] (at 50.0 µM), 98.8% (active); in assay [2] (setting [7]), 7%; in assay [2] (setting [8]) it was 73% (active); in assay [2] (at 50.0 µM) it was 98.7% (active). Moreover, the growth inhibition in assay [3] (setting [7]) was 20%; in assay [3] (setting [8]) it was 92% (active); in assay [3] (at 50.0 µM) it was 66.8%; in assay [4] (setting [7]), 2%; in assay [4] (setting [8]) it was 59%; in assay [4] (at 50.0 µM) it was 95.6% (active). Moreover, the growth inhibition in assay [5] (setting [7]) is 4%; in assay [5] (setting [8]) it was 60%; in assay [5] (at 50.0 µM), 92.1% (active); in assay [6] (setting [7]), 37%; in assay [6] (setting [8]) it was 88% (active); in assay [6] (at 50.0 µM), 99.3% (active).
